# Source: PubChem BioAssay (National Center for Advancing Translational Sciences (NCATS))
# A549 viability: kills or reduces viability of A549 cells in Nrf2 counter-screen. actives 0.16% (n = 390,000). Potency, µM (highest dose often 46 µM), actives largely listed as inhibitors. A549 ARE-Fluc cells, CellTiter-Fluor viability, 18-24 h. AID 504648
#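 Cytotoxicity counterscreen: CellTiter-Fluor fluorescence was measured in A549 ARE_Fluc cells after 18-24 h of compound exposure in a concentration series. The subsequent BugLite luminescent read reports ARE-luciferase activity.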
# S2 tox: cell viability loss in ATXN counter-screen | S2 cells (HEK-293 line with an ATXN2-luciferase reporter) viability, CellTiter-Fluor protease fluorescence, 24 h | Potency, µM (doses to about 56.7 µM), most hits filed as cytotoxic | AID 651635 | actives 0.49% (n = 400,000); also: nearly all actives have a fitted effect of over 40% in size
# TGFb inhibitor: blocks TGF-b signaling; HepG2 CAGA-GFP TGF-b/SMAD3 reporter, GFP fluorescence, 18 h; TGF-beta stimulated, 500 pg/mL final; Potency, µM (top dose mostly 46.1 µM), most hits filed as inhibitors; actives 1.2% (n = 410,000); also: nearly all actives have a fitted effect of over 65% in size
#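 Per well, imaged GFP fluorescence of HEPG2 CAGA-GFP cells gives the signal; cells get compound, then TGF-beta (500 pg/mL final), 18 h at 37 degrees C; %Activity versus -TGF-beta and +DMSO controls.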
# Nrf2 block: blocks Nrf2 signaling. A549 ARE-Fluc reporter, luciferase luminescence, 18-24 h. Potency, µM (titrated, usually from 46 µM), actives largely listed as inhibitors. actives 2.1% (n = 360,000); also: nearly all actives have a fitted effect of over 60% in size
#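 Quantitative HTS in A549 cells stably bearing an antioxidant response element-firefly luciferase construct. Inhibition of Nrf2-driven transcription was scored by luminescence after 18-24 h of compound exposure at 37 °C.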
# HepG2 tox: kills HepG2 cells in TGF-b inhibitor counter-screen | HepG2 CAGA-GFP viability, ATP luminescence, 18 h | actives 0.76% (n = 410,000) | Potency, µM (top dose mostly 46.1 µM), hits mostly cytotoxic
#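 HepG2 CAGA-GFP cells (1000/well, DMEM with 1% FBS) received compound, then TGF-beta at 500 pg/mL final, and were incubated 18 hours at 37 degrees C. Viability was read by CellTiter-Glo luminescence. Media-only wells were set as complete cell-killing and DMSO as no toxicity.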
# ATXN2 expr inh: inhibitors of ATXN2 expression; HEK-293 ATXN2-luciferase reporter, luminescence, 24 h; Potency, µM (highest dose often 57 µM), usual class: inhibitors; actives 0.72% (n = 360,000); also: nearly all actives have a fitted effect of over 55% in size
#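 qHTS (up to 57 uM final) was run with 24 h compound exposure of reporter cells at 37 °C. Each well was multiplexed: SteadyGlo luminescence measured ATXN2-luciferase expression after a fluorogenic Gly-Phe-AFC viability readout (25 uM final).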
# Numbers stand for hits; i = inactive; ? = inconclusive; nt = no result shown; [ ] = dose if it differs, or a comment. Compounds with a hit are over-represented: about 3.8% of the library has one in this group of screens. Calls follow the shape of the dose curve; as a rule, active = well fitted curve in the direction sought with a large enough effect; inconclusive = small, poorly fitted or top-dose-only effect, or another doubt; inactive = no such curve, though single readings can be large; an effect the other way counts as inactive or inconclusive.
SMILES,A549 viability,S2 tox,TGFb inhibitor,Nrf2 block,HepG2 tox,ATXN2 expr inh
O=C(O)CCC(=O)N1CCN(S(=O)(=O)c2ccc3ccccc3c2)CC1,i,i,i,i,i,i
Cc1c(/C=C(\C#N)C(=O)Nc2cccc(Cl)c2)c2ccccc2n1Cc1ccccc1,?,i,i,8.2µM,i,i
CCn1ccc(C(=O)Nc2ccc(S(=O)(=O)Nc3ccccc3OC)cc2)n1,i,i,i,15µM,i,i
CCn1c2ccccc2nc2cc3c(cc21)c(Cl)c(=O)c1ccccc13,nt,nt,17.8µM,nt,i,nt
Cc1ccc(NC(=O)Cn2ncc(Cl)c(Cl)c2=O)cc1S(=O)(=O)N1CCCCC1,i,nt,?,i,i,?
O=C1S/C(=C\c2ccc(O)c([N+](=O)[O-])c2)C(=O)N1c1ccccc1Cl,?,nt,?,?,i,i
CCCCc1c(Cc2cccc(F)c2)ncn1CCc1ccccc1OC,nt,18µM,nt,nt,nt,14µM
Brc1cccc[n+]1Cc1ccc(C[n+]2ccccc2Br)cc1,nt,nt,i,nt,i,nt
O=C(c1ccco1)N1CCN(c2c(-c3ccccc3)c3cc(Cl)ccc3[nH]c2=O)CC1,?,nt,?,?,18µM,?
Cc1cccc(NC(=O)Cn2nnc(C(=O)NCc3cccs3)c2N)c1C,i,i,i,i,18µM,i
CCOc1ccc(NC(=O)Cn2c(=O)n(Cc3nc(-c4ccccc4)no3)c(=O)c3ccccc32)cc1,i,nt,?,i,i,nt
CCc1ccc(-n2c(=O)c3c4c(sc3n(Cc3ccccc3C#N)c2=O)CCC4)cc1,i,i,i,i,i,i
CCCCCCC(=O)N(O)C1CC(=O)N(c2ccc(F)cc2)C1=O (stereo unspecified),i,?,18µM,i,i,i
COc1cc2cc(/C=C/C(=O)c3ccco3)c(Cl)nc2cc1OC,i,i,?,i,13µM,i
C=CCOc1ccc(CN(C)c2ccc(S(=O)(=O)N3CCN(C)CC3)cc2[N+](=O)[O-])cc1,i,?,i,i,i,i
CNc1nccc(-c2cccnc2Oc2cc(C(=O)Nc3cccc(C(F)(F)F)c3)ccc2C)n1,nt,nt,nt,nt,nt,24.3µM
Cc1ccc(S(=O)(=O)N2CCCC(C(=O)NCCc3ccc(Cl)cc3)C2)cc1 (stereo unspecified),nt,?,i,nt,i,nt
CCC(C)(C)C1CCc2[nH]nc(C(=O)NCCCNC(=O)OC(C)(C)C)c2C1 (stereo unspecified),i,i,i,26µM,i,i
Cc1ccc(CSc2nc3c(c(N(C)C)n2)CCCC3)cc1,i,i,?,?,i,i
COc1ccc(OC)c(C(C)NC=O)c1 (stereo unspecified),i,i,i,i,i,i
Cc1ccccc1NC(=S)N1CCN(Cc2ccc3c(c2)OCO3)CC1,i,i,i,i,i,i
Cc1ccc(Cl)cc1N1CCN(C(=O)Cn2cnc3sc(C)c(S(=O)(=O)N4CCC(C)CC4)c3c2=O)CC1,i,?,i,i[9.27 µM],i,i
CCOC(=O)C1CCN(C(=O)c2cccc(S(=O)(=O)NCc3ccccc3)c2)CC1,i,i,i,i,i,nt
COC(=O)c1ccc(OCC(O)CNCC(c2ccc(OC)cc2)N(C)C)c(OC)c1 (stereo unspecified),i,i,i,i,i,i
O=S(=O)(O)c1cc(O)c(N=Nc2ccc(O)cc2O)c2ccccc12,21µM,nt,i,?,i,?
CCCNC(=O)NCCc1ccncc1,i,i,i,i,i,i
Nc1ncnc2c1ncn2[C@@H]1O[C@H](CO)C[C@H]1O,i,i,i,i,i,i
NC(N)=NN=C1c2ccccc2-c2ccccc21,i,i,i,i,i,i
